Experimental data reported in PubChem BioAssay (EPA / NIEHS).
Several values for one entry are separate records, joined by “and”; a condition that tells them apart may be missing. Identical values can stand only once. Inconclusive results are not listed. Some compounds were tested as several samples or in several runs, with calls that do not always agree. Activity calls are given as the source filed them. How the source made its calls, unless noted: active means hit-call score of the fitted dose curve at least 0.9, where 1 is the maximum; inconclusive means response in the unintended direction; inactive means score below 0.9.

How the values were obtained:
[1] = molecular target: Cellular tumor antigen p53 (Homo sapiens) (UniProt P04637); experiment: TOX21_p53_BLA_p5_ratio: Tox21 HCT-116 p53 Agonism Beta-lactamase Assay, Ratio, Phase 5 (AID 2283599)
Chain of Cellular tumor antigen p53 (Homo sapiens) (P04637 whole entry, looked up): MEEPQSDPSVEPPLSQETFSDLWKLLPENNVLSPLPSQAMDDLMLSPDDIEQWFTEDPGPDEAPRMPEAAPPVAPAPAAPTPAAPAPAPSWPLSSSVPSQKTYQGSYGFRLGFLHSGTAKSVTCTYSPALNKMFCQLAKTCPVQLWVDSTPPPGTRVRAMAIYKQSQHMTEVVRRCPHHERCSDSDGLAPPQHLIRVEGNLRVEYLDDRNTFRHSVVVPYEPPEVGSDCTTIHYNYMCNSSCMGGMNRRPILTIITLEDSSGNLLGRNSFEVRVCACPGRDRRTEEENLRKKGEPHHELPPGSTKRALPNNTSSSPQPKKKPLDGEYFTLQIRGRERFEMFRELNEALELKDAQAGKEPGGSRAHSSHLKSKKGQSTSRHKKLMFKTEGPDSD
In short: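 HCT-116 cells carrying a p53-inducible beta-lactamase reporter were seeded at 4000 cells/well and dosed after 5 h with compound in DMSO (217-fold dilution). After 16 h at 37C, CCF4-AM substrate was added for 2 h, and the 460/530 nm emission ratio was scored as gain-of-signal versus DMSO.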

[2] = TOX21_p53_BLA_p5_viability: Viability Assessment in the Tox21 HCT-116 p53 Agonism Beta-lactamase Assay, Phase 5 (AID 2283600)
In short: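 Counter-readout for cytotoxicity: ATP-dependent luminescence from CellTiter-Glo, read in the beta-lactamase wells after 30 min at RT, following a 16 h compound exposure at 37C.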

[3] = molecular target: Cellular tumor antigen p53 (Homo sapiens) (UniProt P04637); experiment: TOX21_p53_BLA_p4_ratio: Tox21 HCT-116 p53 Agonism Beta-lactamase Assay, Ratio, Phase 4 (AID 2283601)
In short: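 HCT116 cells carrying an inducible beta-lactamase reporter were plated at 4000 cells/well, rested 5 h, then exposed to compounds in DMSO (217-fold dilution) for 16 h at 37C. CCF4-AM substrate was loaded 2 h at room temperature; 460/530 nm emission ratio scored gain-of-signal versus DMSO.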

[4] = Tanguay_ZF_120hpf_MORT_legacy: (Legacy) Oregon State University Tanguay Lab 120 Hour Post-fertilization zebrafish Assay for Mortality (AID 2283633);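 on AC50: fitted as increase in binary mortality versus DMSO negative control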
In short: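 Mortality endpoint from a multiplexed whole-embryo zebrafish screen. Dechorionated wild-type embryos received compound at 6 hpf and remained under static exposure at 28C until 120 hpf, with death noted as a present/absent call.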

[5] = Tanguay_ZF_120hpf_YSE_legacy: (Legacy) Oregon State University Tanguay Lab 120 Hour Post-fertilization zebrafish Assay for Yolk Sac Edema (AID 2283634)
In short: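 Readout: presence or absence of yolk sac edema at 120 hpf, fitted upward against DMSO controls. Exposure ran statically from 6 hpf in dechorionated embryos kept at 28C.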

[6] = Tanguay_ZF_120hpf_AXIS_legacy: (Legacy) Oregon State University Tanguay Lab 120 Hour Post-fertilization zebrafish Assay for Body Axis Malformation (AID 2283635)
In short: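 Static 6–120 hpf chemical exposure of dechorionated wild-type 5D zebrafish, one per well at 28C; morphology endpoint scored binary at 120 hpf relative to DMSO control.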

[7] = Tanguay_ZF_120hpf_PE_legacy: (Legacy) Oregon State University Tanguay Lab 120 Hour Post-fertilization zebrafish Assay for Pericardial Edema (AID 2283640)
In short: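 Read-out is the presence or absence of pericardial edema at 120 hpf under brightfield, with gain of signal fitted against DMSO controls. Larvae (5D wild-type) were statically exposed at 28C with 0.64% final DMSO.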

[8] = Tanguay_ZF_120hpf_BRAI_legacy: (Legacy) Oregon State University Tanguay Lab 120 Hour Post-fertilization zebrafish Assay for Brain Malformation (AID 2283641)
In short: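 Brain malformation in Tropical 5D zebrafish was recorded as a binary endpoint after static compound exposure from early development to 120 hpf at 28C. Activity was analysed against DMSO as negative control.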

[9] = Tanguay_ZF_120hpf_SOMI_legacy: (Legacy) Oregon State University Tanguay Lab 120 Hour Post-fertilization zebrafish Assay for Somite Malformation (AID 2283647)
In short: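 5D WT zebrafish; chorion removed 4 hpf; 1 embryo/well from 6 hpf; static exposure to 120 hpf, 28C, 0.64% DMSO final. Endpoint: somite malformation, binary, brightfield. Mortality excluded.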

[10] = Tanguay_ZF_120hpf_CFIN_legacy: (Legacy) Oregon State University Tanguay Lab 120 Hour Post-fertilization zebrafish Assay for Caudal Fin Malformation (AID 2283649)
In short: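 Embryos were collected from Tropical 5D wild-type adults and dechorionated at 4 hpf. At 6 hpf each was exposed, one per well, at 0.64% DMSO and 28C. At 120 hpf fin morphology was scored; dead embryos were excluded.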

[11] = Tanguay_ZF_120hpf_PIG_legacy: (Legacy) Oregon State University Tanguay Lab 120 Hour Post-fertilization zebrafish Assay for Pigmentation Malformation (AID 2283650)
In short: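 Tropical 5D wild-type zebrafish embryos, dechorionated with pronase at 4 hpf, were exposed singly from 6 hpf to 120 hpf statically at 28C in sealed, dark plates with 0.64% DMSO; pigmentation scored present/absent by brightfield microscopy, fitted against DMSO.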

[12] = Tanguay_ZF_120hpf_CIRC_legacy: (Legacy) Oregon State University Tanguay Lab 120 Hour Post-fertilization zebrafish Assay for Circulatory Malformation (AID 2283651)
In short: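 Using wild-type Tropical 5D zebrafish, we exposed dechorionated embryos from 6 to 120 hpf in embryo medium with 0.64% DMSO. Circulatory defects were scored as present or absent; 5uM trimethyltin chloride served as positive control.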

[13] = Tanguay_ZF_120hpf_SWIM_legacy: (Legacy) Oregon State University Tanguay Lab 120 Hour Post-fertilization zebrafish Assay for Swim Bladder Malformation (AID 2283654);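 further: swim bladder malformation in each larva scored yes or no under brightfield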
In short: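 Dechorionated Tropical 5D wild-type embryos, placed singly from 6 hpf, were statically exposed at 28C to 120 hpf with 0.64% DMSO final; swim bladder malformation was scored present/absent by brightfield microscopy, gain of signal relative to DMSO controls.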

[14] = Tanguay_ZF_120hpf_EYE_legacy: (Legacy) Oregon State University Tanguay Lab 120 Hour Post-fertilization zebrafish Assay for Eye Malformation (AID 2283636);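 further: binary presence or absence of eye malformation scored by brightfield in 120 hpf larvae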
In short: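 Dechorionated wild-type Tropical 5D zebrafish embryos were exposed statically from 6 hpf, one per well, to 120 hpf at 28C in sealed, foil-covered plates with 0.64% DMSO. Eye malformation was scored present/absent by brightfield microscopy against DMSO controls.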

[15] = Tanguay_ZF_120hpf_JAW_legacy: (Legacy) Oregon State University Tanguay Lab 120 Hour Post-fertilization zebrafish Assay for Jaw Malformation (AID 2283638)
In short: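 Static waterborne exposure of dechorionated wild-type (Tropical 5D) zebrafish from 6 to 120 hpf at 28C, 0.64% DMSO vehicle; 5uM trimethyltin chloride served as positive control. Jaw morphology recorded as binary at 120 hpf.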

[16] = Tanguay_ZF_120hpf_PFIN_legacy: (Legacy) Oregon State University Tanguay Lab 120 Hour Post-fertilization zebrafish Assay for Pectoral Fin Malformation (AID 2283648);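 further: each larva judged yes or no for fin defect by brightfield with dead larvae skipped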
In short: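 Tropical 5D wild-type embryos, dechorionated with pronase at 4 hpf, were placed singly in wells at 6 hpf and statically exposed until 120 hpf at 28C, sealed and dark, with 0.64% (vol/vol) final DMSO; pectoral fin malformation scored present/absent.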

[17] = Tanguay_ZF_120hpf_SNOU_legacy: (Legacy) Oregon State University Tanguay Lab 120 Hour Post-fertilization zebrafish Assay for Snout Malformation (AID 2283637)
In short: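 Tropical 5D wild-type zebrafish embryos, dechorionated with pronase at 4 hpf, were exposed singly from 6 hpf to 120 hpf statically at 28C in 0.64% DMSO. Snout malformation was scored present/absent by brightfield microscopy, fitted against DMSO.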

[18] = Tanguay_ZF_120hpf_OTIC_legacy: (Legacy) Oregon State University Tanguay Lab 120 Hour Post-fertilization zebrafish Assay for Otic Vesicle Malformation (AID 2283639)
In short: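 Otic vesicle malformation is read as a yes/no morphology call at 120 hpf. Exposure is static at 28C with 0.64% (vol/vol) DMSO; embryos that die are excluded from non-mortality endpoints.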

[19] = read-out: solute carrier (SLC22A6), SLC22A6 (gene 9356); experiment: LTEA_HepaRG_SLC22A6: Life Technologies and Expression Analysis (LTEA) Assay for solute carrier (SLC22A6) using HepaRG (AID 2283653; active means hit-call score of the fitted dose curve at least 0.9, where 1 is the maximum; inactive means score below 0.9); details: mRNA level, 48 h; actives raise or lower the signal
In short: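 This endpoint tracks SLC22A6 mRNA induction or suppression in human HepaRG cultures after 48 h dosing, concentrations reaching 100 uM. Values derive from bidirectional fitting against DMSO controls.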

Structure (SMILES): COC(=O)c1ccc(I)cc1S(=O)(=O)NC(=O)Nc1nc(C)nc(OC)n1
- outcome [1]: inactive
- outcome [2]: inactive
- outcome [3]: inactive
- outcome [4]: inactive
- outcome [5]: inactive
- outcome [6]: inactive
- outcome [7]: inactive
- outcome [8]: inactive
- outcome [9]: inactive
- outcome [10]: inactive
- outcome [11]: inactive
- outcome [12]: inactive
- outcome [13]: inactive

Structure (SMILES): CCCOC(=O)NCCCN(C)C
- outcome [1]: inactive
- outcome [2]: inactive
- outcome [3]: inactive
- outcome [4]: inactive
- outcome [5]: inactive
- outcome [6]: inactive
- outcome [14]: inactive
- outcome [15]: inactive
- outcome [8]: inactive
- outcome [9]: inactive
- outcome [16]: inactive
- outcome [10]: inactive
- outcome [11]: inactive
- outcome [12]: inactive
- outcome [13]: inactive

Structure (SMILES): O=C(O)c1ccccc1
- outcome [1]: inactive
- outcome [2]: inactive
- outcome [3]: inactive
- outcome [4]: inactive
- outcome [5]: inactive
- outcome [6]: inactive
- outcome [14]: inactive
- outcome [17]: inactive
- outcome [15]: inactive
- outcome [18]: inactive
- outcome [8]: inactive
- outcome [9]: inactive
- outcome [10]: inactive
- outcome [11]: inactive
- outcome [12]: inactive
- outcome [19]: inactive
- outcome [13]: inactive

Structure (SMILES): Cc1nn(C)c(Oc2ccccc2)c1C=NOCc1ccc(C(=O)OC(C)(C)C)cc1
- outcome [1]: inactive
- outcome [2]: inactive
- outcome [3]: inactive
- AC50 [4]: 3.26 µM (active)
- outcome [5]: inactive
- outcome [6]: inactive
- outcome [14]: inactive
- outcome [17]: inactive
- outcome [15]: inactive
- outcome [18]: inactive
- outcome [8]: inactive
- outcome [9]: inactive
- outcome [10]: inactive
- outcome [11]: inactive
- outcome [12]: inactive
- outcome [13]: inactive

Structure (SMILES): CCNc1nc(N)nc(Cl)n1
- outcome [1]: inactive
- outcome [2]: inactive
- outcome [3]: inactive
- outcome [4]: inactive
- outcome [5]: inactive
- outcome [6]: inactive
- outcome [14]: inactive
- outcome [17]: inactive
- outcome [15]: inactive
- outcome [18]: inactive
- outcome [8]: inactive
- outcome [9]: inactive
- outcome [10]: inactive
- outcome [11]: inactive
- outcome [12]: inactive
- outcome [13]: inactive

Structure (SMILES): C#CCOC(=O)[C@@H](C)Oc1ccc(Oc2ncc(Cl)cc2F)cc1
- outcome [1]: inactive
- outcome [2]: inactive
- outcome [3]: inactive
- outcome [4]: inactive
- outcome [5]: inactive
- outcome [6]: inactive
- outcome [14]: inactive
- outcome [17]: inactive
- outcome [15]: inactive
- outcome [18]: inactive
- outcome [9]: inactive
- outcome [11]: inactive
- outcome [13]: inactive

Structure (SMILES): CCCN(CCC)c1c([N+](=O)[O-])cc(C(F)(F)F)c(N)c1[N+](=O)[O-]
- AC50 [1]: 67.5 µM (active)
- AC50 [2]: 21.4 µM (active)
- AC50 [3]: 44.2 µM (active)
- outcome [4]: inactive
- outcome [5]: inactive
- outcome [6]: inactive
- outcome [17]: inactive
- outcome [15]: inactive
- outcome [18]: inactive
- outcome [8]: inactive
- outcome [9]: inactive
- outcome [10]: inactive
- outcome [11]: inactive
- outcome [12]: inactive
- outcome [13]: inactive

Structure (SMILES): CCN(Cc1c(F)cccc1Cl)c1c([N+](=O)[O-])cc(C(F)(F)F)cc1[N+](=O)[O-]
- outcome [1]: inactive
- outcome [2]: inactive
- outcome [3]: inactive
- outcome [4]: inactive
- outcome [5]: inactive
- outcome [6]: inactive
- outcome [14]: inactive
- outcome [17]: inactive
- outcome [15]: inactive
- outcome [18]: inactive
- outcome [9]: inactive
- outcome [10]: inactive
- outcome [11]: inactive
- outcome [12]: inactive
- outcome [13]: inactive

Structure (SMILES): C#C[C@]1(O)CC[C@H]2[C@@H]3CCC4=CC(=O)CC[C@@H]4[C@H]3CC[C@@]21CC
- outcome [1]: inactive
- outcome [2]: inactive
- outcome [3]: inactive
- outcome [4]: inactive
- outcome [6]: inactive
- outcome [14]: inactive
- outcome [17]: inactive
- outcome [15]: inactive
- outcome [18]: inactive
- outcome [8]: inactive
- outcome [9]: inactive
- outcome [10]: inactive
- outcome [11]: inactive
- outcome [13]: inactive

Structure (SMILES): COCCO
- outcome [1]: inactive
- outcome [2]: inactive
- outcome [4]: inactive
- outcome [6]: inactive
- outcome [14]: inactive
- outcome [17]: inactive
- outcome [15]: inactive
- outcome [18]: inactive
- outcome [9]: inactive
- outcome [10]: inactive
- outcome [11]: inactive
- outcome [12]: inactive
- outcome [19]: inactive
- outcome [13]: inactive

Structure (SMILES): C[C@]12CC[C@@H]3c4ccc(O)cc4C[C@@H](CCCCCCCCCS(=O)CCCC(F)(F)C(F)(F)F)[C@H]3[C@@H]1CC[C@@H]2O (stereo partly drawn)
- outcome [1]: inactive
- outcome [2]: inactive
- outcome [3]: inactive
- outcome [4]: inactive
- outcome [5]: inactive
- outcome [6]: inactive
- outcome [14]: inactive
- outcome [17]: inactive
- outcome [15]: inactive
- outcome [18]: inactive
- outcome [8]: inactive
- outcome [9]: inactive
- outcome [11]: inactive
- outcome [12]: inactive
- outcome [13]: inactive

Structure (SMILES): CCCCOC(=O)C(C)Oc1ccc(Oc2ccc(C(F)(F)F)cn2)cc1 (stereo not drawn)
- outcome [1]: inactive
- outcome [2]: inactive
- outcome [3]: inactive
- outcome [4]: inactive
- outcome [5]: inactive
- outcome [6]: inactive
- outcome [14]: inactive
- outcome [17]: inactive
- outcome [15]: inactive
- outcome [18]: inactive
- outcome [9]: inactive
- outcome [11]: inactive
- outcome [12]: inactive
- outcome [13]: inactive

Structure (SMILES): O=C(Nc1ccc([N+](=O)[O-])cc1Cl)c1cc(Cl)ccc1O
- AC50 [1]: 315 nM (active) and 320 nM (active)
- AC50 [2]: 0.174 µM (active)
- outcome [2]: inactive
- AC50 [3]: 0.317 µM (active)
- outcome [3]: inactive
- outcome [4]: inactive
- outcome [5]: inactive
- outcome [6]: inactive
- outcome [14]: inactive
- outcome [17]: inactive
- outcome [15]: inactive
- outcome [18]: inactive
- outcome [16]: inactive
- outcome [10]: inactive
- outcome [11]: inactive
- outcome [13]: inactive
